Experimental data from PubChem BioAssay (Tox21).
Several values for one entry are separate records, joined by “and”; a condition that tells them apart may be missing. Equal values may be shown once. Records with an inconclusive call do not appear. Entries that show only a call come without a potency. A structure can be active in one record and inactive in another. Activity calls are given as the source filed them. Unless noted, calls come from the whole dose curve; as a rule, active = well fitted curve in the direction sought with a large enough effect in the repeat runs; inconclusive = weak or mixed curves; inactive = no such curve, though single readings can be large; an effect the other way counts as inactive or inconclusive.

What was measured:
[1] = qHTS assay to identify small molecule agonists of the vitamin D receptor (VDR) signaling pathway - cell viability counter screen (AID 743224); note: nearly all actives have a fitted effect of over 50% in size; note: potency is the fitted concentration of half-maximal effect
Method in brief: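 VDR-bla cells were preincubated 4 h at 37C/5% CO2, then exposed to compounds for 16 h. After the 2 h room-temperature bla FRET read, CellTiter-Glo was added to the same wells and luminescence read after 30 min.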

[2] = qHTS assay to identify small molecule antagonists of the vitamin D receptor (VDR) signaling pathway - cell viability counter screen (AID 743225); note: nearly all actives have a fitted effect of over 50% in size
Method in brief: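 Cytotoxicity toward the VDR-bla HEK 293T line was scored by ATP-based CellTiter-Glo luminescence, read in the wells already used for the beta-lactamase readout after 16 h compound treatment under 3 nM 1-alpha,25-dihydroxyvitamin D3 stimulation.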

[3] = qHTS assay to identify small molecule agonists of the NFkB signaling pathway (AID 1159509; active = well fitted curve in the direction sought with a large enough effect in the signal ratio in the repeat runs, not every such curve was filed as active; the % refers to the signal ratio; note: series mostly up to about 61 µM)
Method in brief: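 NFkB-bla ME-180 cells carry a beta-lactamase reporter under an NF-kB response element. They were plated overnight, then exposed to compounds for 5 h at 37 C. Read-out is LiveBLAzer FRET after 1.5 hr at room temperature (405 nm excitation; 460/530 nm emission).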

[4] = qHTS assay to identify small molecule agonists of the endoplasmic reticulum stress response signaling pathway - cell viability counter screen (AID 1159517; calls by dose curve; note: nearly all actives have a fitted effect of over 50% in size; note: potency is the fitted concentration of half-maximal effect)
Method in brief: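 CellTiter-Glo was added to wells already read for beta-lactamase FRET, and luminescence was recorded 30 min later. Cells: ESRE-bla HeLa, 1,500 per well, compound exposure 5 hr at 37 C.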

[5] = qHTS assay to identify small molecule antagonists of the retinoid-related orphan receptor gamma (ROR-gamma) signaling pathway - cell viability counter screen (AID 1159520); note: nearly all actives have a fitted effect of over 50% in size; note: potency is the fitted concentration of half-maximal effect
Method in brief: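 Tet-on ROR gamma CHO cells (1,000/well) were plated 4 hr, given compounds in DMSO for 2 hr at 37 C, then induced with 1 uM final doxycycline for 16 hr. Viability was read as ATP by CellTiter-Glo luminescence after 30 min.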

[6] = qHTS assay to identify small molecule agonists of the AP-1 signaling pathway - cell viability counter screen (AID 1159525; calls by dose curve; note: nearly all actives have a fitted effect of over 55% in size)
Method in brief: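 ME-180 AP-1-bla, 2500 cells/well, Opti-MEM + 0.5% dialyzed FBS; overnight 37 °C; cpd 15-pt titration, 5 h 37 °C; CellTiter-Glo 30 min RT; luminescence read; normalised to TOAB and DMSO controls.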

[7] = qHTS assay to identify small molecule agonists of the RXR signaling pathway - cell viability counter screen (AID 1159529); note: nearly all actives have a fitted effect of over 50% in size; note: potency is the fitted concentration of half-maximal effect
Method in brief: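 Tox21 10K compounds were tested for cytotoxicity against GeneBLAzer RXR-alpha HEK 293T cells grown in 2% charcoal-stripped FBS. Exposure lasted 16 hr at 37 C, 5% CO2; viability read by CellTiter-Glo luminescence.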

[8] = qHTS assay to identify small molecule antagonists of the retinoid acid receptor (RAR) signaling pathway - cell viability counter screen (AID 1159551); note: nearly all actives have a fitted effect of over 35% in size
Method in brief: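 C3RL4 cells were seeded overnight at 37 C, then treated with compounds plus 1 uM (final) retinol for 6 h at 37 C. Viability was read as ATP by CellTiter-Glo luminescence after 30 min at room temperature.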

[9] = qHTS assay to identify small molecule agonists of the endoplasmic reticulum stress response signaling pathway (AID 1159516; active = well fitted activation curve with a large enough effect in the signal ratio in the repeat runs, not every such curve was filed as active; the % refers to the signal ratio)
Method in brief: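 CellSensor ESRE-bla HeLa cells, carrying a beta-lactamase reporter driven by the ER stress response element, were plated overnight and exposed to compounds for 5 hr at 37 C. Reporter activity was read as FRET substrate fluorescence after 2 hr at room temperature.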

[10] = qHTS assay to identify small molecule agonists of the AP-1 signaling pathway (AID 1159526; calls by dose curve)
[11] = molecular target: Retinoic acid receptor RXR-alpha (Homo sapiens) (UniProt P19793); experiment: qHTS assay to identify small molecule agonists of the RXR signaling pathway (AID 1159527; calls by dose curve; note: nearly all actives have a fitted effect of over 35% in size)
Method in brief: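 Reporter activation is measured as beta-lactamase activity via FRET substrate cleavage (emission 460/530 nm) in HEK 293T cells expressing an RXR-alpha-driven bla construct, following 16 hr compound exposure at 37 C.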

[12] = qHTS assay to identify small molecule antagonists of the retinoic acid receptor (RAR) signaling pathway (AID 1159552; note: nearly all actives have a fitted effect of over 50% in size; note: potency is the fitted concentration of half-maximal effect)
Method in brief: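 Overnight-plated C3RL4 reporter cells get compound, then retinol to 1 uM final; plates sit 6 hr at 37 C, 5% CO2. A luciferase reagent is added and light output recorded after 30 min at room temperature.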

[13] = qHTS assay to identify small molecule agonists of the retinoic acid receptor (RAR) signaling pathway (AID 1159553); note: potency is the fitted concentration of half-maximal effect
Method in brief: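 C3RL4 cells carrying a RARE luciferase reporter were plated overnight at 37 C, then exposed to compounds in DMSO for 6 hr at 37 C and 5% CO2. Luminescence was read 30 min after luciferase reagent addition at room temperature.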

[14] = molecular target: Nuclear receptor ROR-gamma (Homo sapiens) (UniProt P51449); experiment: qHTS assay to identify small molecule antagonists of the retinoid-related orphan receptor gamma (ROR-gamma) signaling pathway (AID 1159521; note: nearly all actives have a fitted effect of over 50% in size; note: potency is the fitted concentration of half-maximal effect)
Method in brief: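 Readout: ONE-Glo luciferase luminescence, 30 min at room temperature. System: Tet-on RORγ CHO, RORE-LUC. Sequence: compound 2 h, doxycycline 1 uM final, 16 h at 37 C.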

[15] = qHTS assay to identify small molecule antagonists of the estrogen related receptor (ERR) signaling pathway - cell viability counter screen (AID 1224818);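 note: series mostly up to about 46 µM; viability measured after 17.5 h of compound exposure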
Method in brief: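 ERR reporter cells plated 6 h at 37 C/5% CO2, then compounds in DMSO pin-transferred and incubated 17.5 h at 37 C. Viability read as CellTiter-Fluor fluorescence after 30 min at 37 C.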

[16] = qHTS assay to identify small molecule antagonists of the estrogen related receptor (ERR) signaling pathway (AID 1224819)
Method in brief: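 ERR reporter cells were plated at 2,000 cells/well and left 6 h at 37 C/5% CO2 before pin-tool transfer of compounds in DMSO. After 18 h at 37 C, One-Glo was added and luminescence was read 30 min later at room temperature.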

[17] = system: estrogen-related receptor alpha (ERRalpha) with PGC-1alpha coactivator, human; experiment: qHTS assay to identify small molecule antagonists of the estrogen related receptor signaling pathway with the pleiotropic PPARgamma coactivator (PGC) (AID 1224821; calls by dose curve)
Method in brief: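 PGC/ERR reporter cell line, plated 6 h before compound addition, then exposed 18 h at 37 °C. Luciferase activity read by luminescence 30 min after One-Glo addition; decrease indicates antagonism.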

[18] = qHTS assay to identify small molecule agonists of the estrogen related receptor signaling pathway with the pleiotropic PPARgamma coactivator (PGC) (AID 1224823)
Method in brief: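 PGC/ERR reporter cells seeded 6 h, then exposed to compounds (23 nL in DMSO) for 18 h at 37 C. One-Glo luciferase luminescence read after 30 min at room temperature.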

[19] = qHTS assay to identify small molecule agonists of the estrogen related receptor (ERR) signaling pathway (AID 1224820)
Method in brief: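 ERR reporter cell line (from NTP), 2,000 cells/well, incubated 6 h before compound addition, then 18 h at 37 C. Luminescence measured 30 min after One-Glo reagent at room temperature.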

Chain of Retinoic acid receptor RXR-alpha (Homo sapiens) (P19793 whole entry, looked up): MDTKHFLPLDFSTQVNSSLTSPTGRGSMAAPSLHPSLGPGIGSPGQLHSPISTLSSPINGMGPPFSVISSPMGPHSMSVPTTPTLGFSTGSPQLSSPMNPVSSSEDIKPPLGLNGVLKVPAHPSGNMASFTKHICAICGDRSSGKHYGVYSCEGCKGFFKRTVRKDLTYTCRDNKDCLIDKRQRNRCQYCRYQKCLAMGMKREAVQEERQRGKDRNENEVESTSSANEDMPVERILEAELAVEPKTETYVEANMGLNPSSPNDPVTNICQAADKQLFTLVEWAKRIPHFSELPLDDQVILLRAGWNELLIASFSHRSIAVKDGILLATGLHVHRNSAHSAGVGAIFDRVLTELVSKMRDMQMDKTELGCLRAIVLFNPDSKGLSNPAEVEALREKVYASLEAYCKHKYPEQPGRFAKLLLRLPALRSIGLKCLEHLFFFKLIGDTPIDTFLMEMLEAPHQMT

Compound: O=C(CBr)Nc1ccc(Cl)cc1C(=O)c1ccccc1F
- Potency [1]: inactive
- Potency [2]: inactive
- outcome [3]: inactive
- Potency [4]: 23.9 µM (active)
- Potency [5]: inactive
- Potency [6]: inactive
- Potency [7]: inactive
- Potency [8]: inactive

Compound: Cc1ccc2ccccc2c1
- Potency [1]: inactive
- Potency [2]: inactive
- outcome [3]: inactive
- outcome [9]: inactive
- Potency [4]: inactive
- Potency [6]: inactive
- outcome [10]: inactive
- Potency [7]: inactive
- Potency [8]: inactive

Compound: O=Cc1ccc(Cl)cc1Cl
- Potency [1]: inactive
- Potency [2]: inactive
- outcome [3]: inactive
- outcome [9]: inactive
- Potency [4]: inactive
- Potency [6]: inactive
- outcome [10]: inactive
- Potency [11]: inactive
- Potency [7]: inactive
- Potency [8]: inactive
- Potency [12]: inactive
- Potency [13]: inactive

Compound: NNC(=O)c1cccnc1
- Potency [1]: inactive
- Potency [2]: inactive
- outcome [3]: inactive
- Potency [4]: inactive
- Potency [14]: inactive
- Potency [6]: inactive
- outcome [10]: inactive
- Potency [11]: inactive
- Potency [7]: inactive
- Potency [8]: inactive
- Potency [12]: inactive
- Potency [13]: 30.7 µM (active)

Compound: N#CCc1ccccc1
- Potency [1]: inactive
- Potency [2]: inactive
- outcome [3]: inactive
- Potency [4]: inactive
- Potency [5]: inactive
- Potency [14]: inactive
- Potency [6]: inactive
- outcome [10]: inactive
- Potency [11]: inactive
- Potency [7]: inactive
- Potency [8]: inactive
- Potency [12]: inactive
- Potency [13]: inactive

Compound: O=C(CCl)c1ccc(Cl)cc1Cl
- Potency [1]: inactive and 18.8 µM (active)
- Potency [2]: inactive
- outcome [3]: inactive
- Potency [4]: 10.7 µM (active)
- Potency [5]: 11.9 µM (active)
- Potency [14]: 10.6 µM (active)
- Potency [6]: inactive
- Potency [7]: inactive and 13.4 µM (active)
- Potency [8]: inactive
- Potency [12]: 1.88 µM (active)

Compound: CCOC(=O)CBr
- Potency [1]: inactive
- outcome [3]: inactive
- Potency [4]: inactive
- Potency [14]: inactive
- Potency [6]: inactive
- outcome [10]: inactive
- Potency [11]: inactive
- Potency [7]: inactive
- Potency [8]: inactive
- Potency [12]: inactive
- Potency [13]: inactive

Compound: C=CC(=O)NCNC(=O)C=C
- Potency [1]: inactive
- outcome [3]: inactive
- Potency [4]: inactive
- Potency [5]: inactive
- Potency [6]: inactive
- outcome [10]: inactive
- Potency [8]: inactive
- Potency [13]: inactive
- outcome [15]: inactive
- outcome [16]: inactive
- Potency [17]: inactive
- outcome [18]: inactive

Compound: Cn1cc[n+](C)c1 (tested in a mixture with another compound)
- Potency [1]: inactive
- Potency [2]: inactive
- outcome [3]: inactive
- outcome [9]: inactive
- Potency [4]: inactive
- Potency [6]: inactive
- outcome [10]: inactive
- Potency [11]: inactive
- Potency [7]: inactive
- Potency [8]: inactive
- Potency [12]: inactive
- Potency [13]: inactive

Compound: c1cc2ccc3cccc4ccc(c1)c2c34
- outcome [3]: inactive
- Potency [5]: inactive
- Potency [14]: inactive
- outcome [10]: inactive
- Potency [7]: 36.3 µM (active)
- Potency [8]: inactive
- Potency [12]: inactive
- Potency [13]: inactive
- outcome [15]: inactive
- outcome [19]: inactive
- Potency [17]: inactive
- outcome [18]: inactive

Compound: O=NN1CCNCC1
- Potency [1]: inactive
- outcome [3]: inactive
- Potency [4]: inactive
- Potency [6]: inactive
- outcome [10]: inactive
- Potency [11]: inactive
- Potency [7]: inactive
- Potency [8]: inactive
- Potency [12]: inactive
- Potency [13]: inactive

Compound: CC(C)(CCl)C(=O)Cl
- Potency [1]: inactive
- outcome [3]: inactive
- Potency [4]: inactive
- Potency [5]: inactive
- Potency [14]: inactive
- Potency [6]: inactive
- Potency [7]: inactive
- Potency [8]: inactive
- Potency [12]: inactive

Compound: CC1C(=O)C[C@]2(C(C)C)C[C@H]12 (stereo not given in full)
- Potency [1]: inactive
- Potency [2]: inactive
- outcome [3]: inactive
- Potency [4]: inactive
- Potency [5]: inactive
- Potency [14]: inactive
- Potency [6]: inactive
- outcome [10]: inactive
- Potency [7]: inactive
- Potency [8]: inactive
- Potency [12]: inactive
- Potency [13]: inactive

Compound: COP(=O)(OC)O/C(=C/Cl)c1cc(Cl)c(Cl)cc1Cl
- outcome [3]: inactive
- outcome [9]: inactive
- Potency [5]: inactive
- Potency [6]: inactive
- Potency [11]: inactive
- Potency [7]: inactive
- Potency [8]: inactive
- Potency [12]: 57.5 µM (active)
